Test [1] is described as follows: qHTS assay to identify small molecule agonists of the sonic hedgehog signaling (Shh) pathway (AID 1259368; calls by dose curve;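 also: NIH/3T3-derived 3T3Gli1-Luc cells carrying a stable Gli1-driven firefly luciferase reporter; series mostly up to about 92 µM; nearly all actives have a fitted effect of over 15% in size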). In outline:
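Quantitative high-throughput format using a Gli1-driven firefly luciferase reporter line derived from NIH/3T3 cells. After a 24 hr compound treatment at 37 C and 5% CO2, luminescence reported Gli1 response element activity.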
Background: In qHTS, concentration-response curves come from the screen itself.

Test [2] can be described thus: qHTS assay to identify small molecule antagonists of the sonic hedgehog signaling (Shh) pathway (AID 1259369; calls by dose curve; also: nearly all actives have a fitted effect of over 45% in size; also: potency is read from the fitted curve at half-maximal effect). In outline:
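Stable Gli1-Luc reporter NIH/3T3 clone; quantitative HTS in stimulated mode with conditioned medium. Luminescence measured after 24hr compound treatment at 37 C.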

In test [3] the target is Estrogen receptor beta (Homo sapiens) (UniProt Q92731). As to the kind of experiment: qHTS assay to identify small molecule antagonists of the estrogen receptor beta (ER-beta) signaling pathway (AID 1259378; active = well fitted inhibition curve with a large enough effect in the signal ratio in the repeat runs, not every such curve was filed as active; the % refers to the signal ratio). The gist of the method:
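ER-beta-UAS-bla HEK293T cells in 2% charcoal-stripped FBS medium treated with compound plus 1nM final 17-beta-estradiol for 16 hr at 37C. Beta-lactamase reporter read by FRET substrate fluorescence after 2 hours at room temperature.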

The nature of test [4]: qHTS assay to identify small molecule agonists of the androgen receptor (AR) signaling pathway in the presence of an antagonist - cell viability counter screen (AID 1259379). Also: nearly all actives have a fitted effect of over 25% in size. Also: potency is read from the fitted curve at half-maximal effect. The gist of the method:
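Nilutamide-containing (3.0uM final) MDA-kb2 cultures, 3,000 cells/well, were treated with compounds across 15 concentrations. After 16 hr at 37C with no CO2, cell viability was determined by CellTiter-Fluor fluorescence in the luciferase assay wells.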

Test [5] can be described thus: qHTS assay to identify small molecule agonists of the estrogen receptor beta (ER-beta) signaling pathway - cell viability counter screen (AID 1259380). Also: nearly all actives have a fitted effect of over 30% in size. Also: potency is read from the fitted curve at half-maximal effect. In outline:
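Steps: plate ER-beta-UAS-bla HEK293T cells, rest 6 hr; add compounds in DMSO; incubate 16 hr at 37C, 5% CO2; add FRET substrate 2 hr; add CellTiter-Glo, wait 30 min at room temperature; read luminescence.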

Test [6] deals with Estrogen receptor (Homo sapiens) (UniProt P03372). As to the kind of experiment: qHTS assay to identify small molecule agonists of the estrogen receptor alpha (ER-alpha) signaling pathway in the presence of an antagonist (AID 1259383; calls by dose curve; also: nearly all actives have a fitted effect of over 15% in size; also: potency is read from the fitted curve at half-maximal effect; as to activation: top concentration of the series differs between compounds). The gist of the method: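 Readout was ERE-driven luciferase luminescence in VM7Luc4E2 cells, which express full-length ER-alpha endogenously. Compounds were tested at 15 concentrations for 22hr alongside 10.0nM ICI-182,780 (final concentration).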

Test [7] in a line: qHTS assay to identify small molecule agonists or antagonists of the thyroid stimulating hormone receptor (TSHR) signaling pathway - wild type cell line counter screen (AID 1259384; calls by dose curve). In outline:
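Wild-type Hek293 cells, 800/well, 18 h at 37C, then compound with Ro20-1724 for 30 min RT. cAMP by HTRF (cAMP-d2/anti-cAMP cryptate), 1 h RT, fluorescence read. 15 concentrations, triplicates.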

Test [8] addresses Thyrotropin receptor (Homo sapiens) (UniProt P16473). As to the kind of experiment: qHTS assay to identify small molecule antagonists of the thyroid stimulating hormone receptor (TSHR) signaling pathway (AID 1259385; calls by dose curve; also: nearly all actives have a fitted effect of over 20% in size). In outline: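 TSHR-HEK293 cells (800/well) plated 18 h, then compounds with Ro20-1724 and TSH at 1.5 ng/mL final, 30 min at room temperature. cAMP quantified by HTRF (cAMP-d2/anti-cAMP-cryptate, 1 h); 15 concentrations in triplicate.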

Test [9] is described as follows: qHTS assay to identify small molecule agonists of the estrogen receptor alpha (ER-alpha) signaling pathway in the presence of an antagonist - cell viability counter screen (AID 1259386).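 Also: cells exposed to compounds for 22 h at 37 °C before the viability read; nearly all actives have a fitted effect of over 30% in size.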 Also: potency is read from the fitted curve at half-maximal effect. In outline: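 In this counter screen, compound effects on VM7Luc4E2 viability were tested in the presence of the antagonist ICI-182,780 at 10.0nM final. Compounds were dosed at 15 concentrations, exposure lasted 22hr, and the CellTiter-Fluor signal was read.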

Test [10] has as its target Progesterone receptor (Homo sapiens) (UniProt P06401). As to the kind of experiment: qHTS assay to identify small molecule agonists of the progesterone receptor (PR) signaling pathway (AID 1346784; calls by dose curve; also: nearly all actives have a fitted effect of over 30% in size). In outline:
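PR-UAS-bla HEK 293T cells (beta-lactamase reporter under UAS) in 2% charcoal-stripped FBS, dosed with 23 nL compound after 6 hr, incubated 16hr at 37C. LiveBLAzer B/G FRET substrate added, fluorescence read after 2 hours.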

Test [11] can be described thus: qHTS assay to identify small molecule antagonists of the progesterone receptor (PR) signaling pathway - cell viability counter screen (AID 1346798). Also: series mostly up to about 92 µM; nearly all actives have a fitted effect of over 50% in size. The gist of the method:
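PR-UAS-bla HEK293T cells, 3,000/well in 2% charcoal-stripped FBS medium, dosed with compounds plus R5020 agonist and incubated 16 h at 37C. Viability then measured in the same wells by CellTiter-Glo luminescence after 30 min at RT.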

The nature of test [12]: qHTS assay to identify small molecule agonists of the progesterone receptor (PR) signaling pathway - cell viability counter screen (AID 1346799; calls by dose curve; also: nearly all actives have a fitted effect of over 45% in size). The gist of the method: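 Counter screen in the PR-UAS-bla HEK293T wells (2% charcoal-stripped FBS, 16 h compound exposure at 37 C) after the bla read. CellTiter-Glo added, 30 min at room temperature, luminescence read as cell viability.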

The nature of test [13]: qHTS assay to identify small molecule antagonists of the TGF-beta/Smad signaling pathway - cell viability counter screen (AID 1346824). Also: nearly all actives have a fitted effect of over 50% in size. The gist of the method: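 SBE-bla HEK 293T cells, incubated overnight, then compound plus 0.25 ng/mL TGF-beta1 (stock added) for 5 hr at 37 C. Viability was read in the same wells by CellTiter-Glo luminescence after 30 min at room temperature.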

Test [14] in a line: qHTS assay to identify small molecule agonists of the TGF-beta/Smad signaling pathway - cell viability counter screen (AID 1346829). Also: top concentration of the series differs between compounds; nearly all actives have a fitted effect of over 45% in size. The gist of the method:
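Compound-treated SBE-bla HEK 293T cells (5 hr, 37 C) were assessed for viability with CellTiter-Glo in parallel with the reporter read.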

Test [15] is described as follows: qHTS assay to identify small molecule agonists of the TGF-beta/Smad signaling pathway (AID 1346859; active = well fitted activation curve with a large enough effect in the signal ratio in the repeat runs, not every such curve was filed as active; the % refers to the signal ratio; also: series mostly up to about 77 µM). In outline:
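SBE-bla HEK293T cells plated overnight, then compound exposure for 5 h at 37 C. Beta-lactamase reporter read with LiveBLAzer B/G FRET substrate after 2 h at room temperature, fluorescence at 405 nm excitation, 460/530 nm emission.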

The target of test [16] is Thyrotropin-releasing hormone receptor (Homo sapiens) (UniProt P34981). Put plainly: qHTS assay to identify small molecule antagonists of the thyrotropin-releasing hormone receptor (TRHR) signaling pathway (AID 1346877; active = well fitted inhibition curve with a large enough effect in the repeat runs, not every such curve was filed as active; also: series mostly up to about 51 µM). In outline: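 Kinetic fluorescence (3 min, 1 s resolution) following stimulation with TRH at 1 nM final; HEK293 cells bearing human TRHR; 5 min compound preincubation at RT; concentration-response over 15 points, triplicates.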

Test [17] can be described thus: qHTS assay to identify small molecule antagonists of the estrogen receptor beta (ER-beta) signaling pathway - cell viability counter screen (AID 1259382). Also: series mostly up to about 92 µM; nearly all actives have a fitted effect of over 55% in size. In outline:
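Viability is scored by CellTiter-Glo luminescence (30 min, room temperature) in ER-beta-UAS-bla HEK293T wells already read for reporter fluorescence. Compound exposure lasts 16 hr at 37C alongside 1nM 17-beta-estradiol in charcoal-stripped serum medium.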

The target of test [18] is Progesterone receptor (Homo sapiens) (UniProt P06401). As to the kind of experiment: qHTS assay to identify small molecule antagonists of the progesterone receptor (PR) signaling pathway (AID 1346795; active = well fitted inhibition curve with a large enough effect in the signal ratio in the repeat runs, not every such curve was filed as active; the % refers to the signal ratio; also: potency is read from the fitted curve at half-maximal effect). The gist of the method:
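PR-UAS-bla HEK293T cells with beta-lactamase reporter under UAS control, in 2% charcoal-stripped FBS, treated with compounds plus 1 nM promegestone (R5020, final) for 16 hr at 37C. Read-out: FRET beta-lactamase substrate fluorescence after 2 hr at room temperature.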

Test [19] deals with Androgen receptor (Homo sapiens) (UniProt P10275). As to the kind of experiment: qHTS assay to identify small molecule agonists of the androgen receptor (AR) signaling pathway in the presence of an antagonist (AID 1259381; calls by dose curve; also: nearly all actives have a fitted effect of over 15% in size). In outline:
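Reporter-gene luminescence from MDA-kb2 cells exposed 16hr at 37C (0% CO2) to 15-point compound titrations with 3.0uM final nilutamide as AR antagonist.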

Each structure is given as a SMILES string. Where “and” joins values, the source holds several entries; their conditions need not be identical. Equal values may be shown once. Results filed as inconclusive are left out. Where a structure was tested more than once in an assay, its records may differ in their call. Calls of active or inactive are those of the source. Unless noted, calls follow the shape of the dose curve; as a rule, active = well fitted curve in the direction sought with a large enough effect in the repeat runs; inconclusive = weak or mixed curves; inactive = no such curve, though single readings can be large; an effect the other way counts as inactive or inconclusive.

Estrogen receptor (Homo sapiens), sequence (P03372 whole entry, looked up): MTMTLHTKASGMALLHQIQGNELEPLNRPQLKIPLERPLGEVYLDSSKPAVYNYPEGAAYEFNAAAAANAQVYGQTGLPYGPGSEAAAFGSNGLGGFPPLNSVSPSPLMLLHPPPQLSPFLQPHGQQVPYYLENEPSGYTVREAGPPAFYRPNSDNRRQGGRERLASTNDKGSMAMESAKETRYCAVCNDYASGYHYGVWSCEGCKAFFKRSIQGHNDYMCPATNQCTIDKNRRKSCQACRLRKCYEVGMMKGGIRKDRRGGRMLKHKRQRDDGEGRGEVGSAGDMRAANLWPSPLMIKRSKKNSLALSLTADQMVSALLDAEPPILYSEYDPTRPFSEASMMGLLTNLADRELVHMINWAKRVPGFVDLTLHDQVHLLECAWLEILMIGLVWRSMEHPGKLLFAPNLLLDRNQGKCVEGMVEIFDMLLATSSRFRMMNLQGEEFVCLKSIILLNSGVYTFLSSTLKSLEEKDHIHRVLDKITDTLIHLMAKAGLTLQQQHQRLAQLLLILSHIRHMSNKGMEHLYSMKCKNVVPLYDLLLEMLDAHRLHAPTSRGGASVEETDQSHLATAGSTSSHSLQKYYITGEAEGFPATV
Thyrotropin-releasing hormone receptor (Homo sapiens), sequence (P34981 whole entry, looked up): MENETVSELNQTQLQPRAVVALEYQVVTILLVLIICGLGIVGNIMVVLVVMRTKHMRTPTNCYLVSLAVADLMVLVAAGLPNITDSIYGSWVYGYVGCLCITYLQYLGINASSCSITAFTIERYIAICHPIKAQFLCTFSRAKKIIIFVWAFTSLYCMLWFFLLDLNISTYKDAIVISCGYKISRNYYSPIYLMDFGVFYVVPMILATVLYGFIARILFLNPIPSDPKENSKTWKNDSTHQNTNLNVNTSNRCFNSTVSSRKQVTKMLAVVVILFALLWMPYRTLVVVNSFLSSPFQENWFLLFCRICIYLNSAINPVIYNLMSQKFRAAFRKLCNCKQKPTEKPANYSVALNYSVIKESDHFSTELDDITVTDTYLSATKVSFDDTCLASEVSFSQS
Thyrotropin receptor (Homo sapiens), sequence (P16473 whole entry, looked up): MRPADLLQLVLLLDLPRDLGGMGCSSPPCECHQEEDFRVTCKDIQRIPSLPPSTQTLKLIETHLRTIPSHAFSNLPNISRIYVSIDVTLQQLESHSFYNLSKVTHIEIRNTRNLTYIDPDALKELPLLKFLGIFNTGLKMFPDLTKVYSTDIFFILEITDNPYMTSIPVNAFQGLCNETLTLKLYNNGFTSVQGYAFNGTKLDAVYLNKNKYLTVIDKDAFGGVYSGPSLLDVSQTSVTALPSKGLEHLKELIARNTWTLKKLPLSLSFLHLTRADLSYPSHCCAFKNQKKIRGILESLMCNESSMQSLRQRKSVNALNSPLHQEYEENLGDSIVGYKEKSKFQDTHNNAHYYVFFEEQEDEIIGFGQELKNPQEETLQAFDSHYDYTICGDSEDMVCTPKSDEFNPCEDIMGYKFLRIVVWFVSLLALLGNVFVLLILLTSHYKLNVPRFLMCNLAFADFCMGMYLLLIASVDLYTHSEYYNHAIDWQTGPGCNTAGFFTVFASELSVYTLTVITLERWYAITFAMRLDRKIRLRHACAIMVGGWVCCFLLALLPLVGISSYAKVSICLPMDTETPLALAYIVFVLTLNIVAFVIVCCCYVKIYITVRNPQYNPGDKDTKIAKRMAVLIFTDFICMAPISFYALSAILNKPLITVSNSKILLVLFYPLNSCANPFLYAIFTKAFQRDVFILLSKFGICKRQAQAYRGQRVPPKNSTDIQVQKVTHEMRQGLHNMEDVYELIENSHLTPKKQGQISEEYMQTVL
Progesterone receptor (Homo sapiens), sequence (P06401 whole entry, looked up): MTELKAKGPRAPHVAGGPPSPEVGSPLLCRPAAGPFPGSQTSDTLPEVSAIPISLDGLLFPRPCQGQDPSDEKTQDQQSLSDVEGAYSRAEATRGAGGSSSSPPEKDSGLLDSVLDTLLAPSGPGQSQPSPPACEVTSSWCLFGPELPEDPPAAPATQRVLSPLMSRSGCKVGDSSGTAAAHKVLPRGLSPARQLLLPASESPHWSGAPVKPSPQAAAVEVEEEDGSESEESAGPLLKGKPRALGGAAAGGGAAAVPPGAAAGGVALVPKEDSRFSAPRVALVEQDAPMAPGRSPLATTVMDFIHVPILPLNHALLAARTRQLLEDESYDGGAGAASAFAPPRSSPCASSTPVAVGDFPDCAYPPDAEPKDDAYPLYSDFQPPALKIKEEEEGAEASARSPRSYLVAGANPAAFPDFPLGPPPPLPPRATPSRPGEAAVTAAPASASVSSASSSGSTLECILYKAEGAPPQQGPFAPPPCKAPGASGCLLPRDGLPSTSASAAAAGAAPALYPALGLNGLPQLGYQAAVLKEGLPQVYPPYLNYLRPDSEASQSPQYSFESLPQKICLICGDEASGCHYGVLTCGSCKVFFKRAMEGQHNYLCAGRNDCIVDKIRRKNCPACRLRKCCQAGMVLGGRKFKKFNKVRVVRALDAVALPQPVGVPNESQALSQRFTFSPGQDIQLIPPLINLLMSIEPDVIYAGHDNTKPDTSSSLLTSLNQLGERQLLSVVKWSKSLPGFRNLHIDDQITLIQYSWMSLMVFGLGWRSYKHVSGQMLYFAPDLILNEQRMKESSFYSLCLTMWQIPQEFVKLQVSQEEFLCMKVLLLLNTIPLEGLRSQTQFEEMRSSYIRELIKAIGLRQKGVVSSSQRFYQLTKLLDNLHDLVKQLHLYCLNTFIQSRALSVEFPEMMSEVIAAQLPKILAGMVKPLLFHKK
Estrogen receptor beta (Homo sapiens), sequence (Q92731 whole entry, looked up): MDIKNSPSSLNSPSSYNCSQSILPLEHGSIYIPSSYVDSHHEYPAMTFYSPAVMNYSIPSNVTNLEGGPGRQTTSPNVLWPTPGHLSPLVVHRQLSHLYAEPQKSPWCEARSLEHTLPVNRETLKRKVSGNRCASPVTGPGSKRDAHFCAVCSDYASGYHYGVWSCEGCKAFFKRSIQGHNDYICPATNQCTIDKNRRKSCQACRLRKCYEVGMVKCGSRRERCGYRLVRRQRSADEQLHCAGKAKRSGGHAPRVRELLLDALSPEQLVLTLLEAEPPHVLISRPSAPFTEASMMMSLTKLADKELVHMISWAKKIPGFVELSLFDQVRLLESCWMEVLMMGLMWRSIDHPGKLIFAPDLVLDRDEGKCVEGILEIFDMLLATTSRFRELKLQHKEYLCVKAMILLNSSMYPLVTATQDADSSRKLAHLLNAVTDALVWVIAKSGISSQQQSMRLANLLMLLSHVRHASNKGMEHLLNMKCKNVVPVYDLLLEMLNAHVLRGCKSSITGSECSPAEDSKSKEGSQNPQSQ
Androgen receptor (Homo sapiens), sequence (P10275 whole entry, looked up): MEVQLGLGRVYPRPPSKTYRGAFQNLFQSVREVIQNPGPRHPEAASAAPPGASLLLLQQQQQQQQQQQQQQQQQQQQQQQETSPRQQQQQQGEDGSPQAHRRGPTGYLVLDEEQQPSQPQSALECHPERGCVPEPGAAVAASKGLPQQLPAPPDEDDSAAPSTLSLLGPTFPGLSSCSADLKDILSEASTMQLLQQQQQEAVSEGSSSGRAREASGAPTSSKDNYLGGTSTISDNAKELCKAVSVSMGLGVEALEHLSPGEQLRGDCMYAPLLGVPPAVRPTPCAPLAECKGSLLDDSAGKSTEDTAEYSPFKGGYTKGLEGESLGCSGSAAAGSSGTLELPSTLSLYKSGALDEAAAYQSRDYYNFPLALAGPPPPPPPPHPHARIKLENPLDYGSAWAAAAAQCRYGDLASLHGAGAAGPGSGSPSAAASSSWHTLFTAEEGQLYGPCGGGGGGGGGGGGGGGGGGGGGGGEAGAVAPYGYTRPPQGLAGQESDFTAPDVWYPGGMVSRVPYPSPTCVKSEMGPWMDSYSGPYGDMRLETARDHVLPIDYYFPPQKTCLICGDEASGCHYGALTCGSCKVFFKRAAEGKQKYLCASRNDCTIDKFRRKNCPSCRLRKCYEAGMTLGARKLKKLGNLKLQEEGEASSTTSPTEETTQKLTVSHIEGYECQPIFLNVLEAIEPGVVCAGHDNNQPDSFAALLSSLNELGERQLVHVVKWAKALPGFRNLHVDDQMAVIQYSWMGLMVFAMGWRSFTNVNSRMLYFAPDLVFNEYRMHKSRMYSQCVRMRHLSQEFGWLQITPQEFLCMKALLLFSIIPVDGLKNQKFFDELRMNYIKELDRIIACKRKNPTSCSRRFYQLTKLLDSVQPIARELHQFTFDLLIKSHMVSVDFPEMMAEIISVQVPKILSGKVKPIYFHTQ

For `Cc1ccc2c(c1N)C(=O)c1ccccc1C2=O`, the Potency result in test [1], in test [2], in test [3], in test [10], in test [11] and in [12] was “inactive” throughout. The Potency result in test [13], in test [14] and in test [16] was “inactive” in each case. Besides, the Potency in test [4] was 27 µM (active); in [5] it was 30.3 µM (active); in [6], 6.04 µM (active) and inactive; in test [9] it was 27 µM (active) and 27.3 µM (active). Further, the result in [7], in [8] and in test [15] was inactive.
As for `NCc1cccnc1`, the Potency result in test [1], in [2], in test [4], in test [5], in [17] and in test [6] was “inactive” in each case. The Potency result in [9], in test [18], in test [11], in test [12], in [13] and in [14] was “inactive” throughout. Moreover, the Potency result in test [16] was “inactive”. The outcome in test [7], in test [8] and in [15] was inactive.
For the compound `C[C@]12CCC(=O)C(O)=C1CC[C@@H]1[C@@H]2CC[C@]2(C)C(=O)CC[C@@H]12`, the Potency result in test [1], in [4], in test [6], in test [9], in test [10] and in test [12] was “inactive” each time. The Potency entry in [13] and in test [14] was “inactive” each time. Moreover, in test [15], the compound was classed as inactive.
Turning to `Clc1nc(Cl)nc(Cl)n1`, the Potency entry in [1], in test [2], in test [4], in test [5], in [17] and in test [6] was “inactive” in each case. Also, the Potency entry in test [9], in test [10], in [18], in test [11], in [12] and in test [13] was “inactive” each time. For the same compound, the Potency entry in test [14] and in test [16] was “inactive” each time. Moreover, the result in test [15] was inactive.
Consider `CCc1cccc(CC)c1N(COC)C(=O)CCl`, for which the Potency entry in test [1], in test [4], in test [19], in [6], in test [9] and in [10] was “inactive” in each case. Moreover, the Potency entry in [11], in [13], in test [14] and in test [16] was “inactive” each time. Further, the Potency in test [2] was 26.4 µM (active). Also, the compound was classed as inactive in [7] and in test [15].
For the compound `Oc1c(Cl)c(Cl)c(Cl)c(Cl)c1Cl`, the Potency entry in test [1], in [2], in [4], in [5], in [6] and in test [9] was “inactive” throughout. Also, the Potency entry in test [10], in test [11], in [13], in test [14] and in test [16] was “inactive” throughout. The compound was classed as inactive in test [7], in test [8] and in [15]. In addition, in test [18], the Potency was 59.9 µM (active) and 48.6 µM (active).
Turning to `O=Cc1ccco1`, the Potency result in test [1], in test [2], in [4], in test [5], in test [17] and in test [9] was “inactive” each time. In addition, the Potency entry in test [10], in [18], in [11], in test [12], in test [13] and in test [14] was “inactive” each time. The Potency result in test [16] is “inactive”. Moreover, the call in test [7], in test [8] and in test [15] was inactive.
Turning to `N#CCCCl`, the Potency result in test [1], in [2], in test [4], in [5], in test [17] and in test [9] was “inactive” each time. The Potency result in test [10], in test [18], in test [11], in [12], in test [13] and in [14] was “inactive” in each case. For the same compound, the result in test [7], in test [8] and in test [15] was inactive.

These data come from PubChem BioAssay (Tox21).
